Nine molecules from PubChem BioAssay (NCATS) can be followed below.

Records with an inconclusive call do not appear. Unmarked numbers belong to inactive results. Calls come from the whole dose curve; as a rule, active = well fitted cell-killing curve with a large enough effect; inconclusive = small, poorly fitted or top-dose-only effect, or effect the other way; inactive = flat fitted curve, though single readings scatter. Where a SMILES comes first, the peptide text is derived from it. The star is where a group is joined. PhAc = O=C(Cc1ccccc1)*
% is set by controls: 0 for no effect and ±100 for the full control effect.

The test concerns PA-1. As to the kind of experiment: Primary qHTS to identify gynecologic anti-cancer compounds using libraries of approved drugs and bioactive compounds (AID 1345084). Note: nearly all actives have a fitted effect of over 55% in size. To be noted: Gynecologic cancer cell panel viability, ATPlite luminescence, 48 h; series mostly up to 57.5 µM; activity change, negative = cytotoxicity: at the top concentration. A digest of the protocol:
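48 h compound exposure at 37 C, 5% CO2; five-point qHTS. ATPlite luminescence readout of cell ATP.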
On the technique in general: Quantitative high-throughput screening tests each substance at several concentrations.
Take `COC1CC(O[C@H]2CC[C@@]3(C)C(=CC[C@]4(O)C3[C@H](O)[C@@H](O)[C@]3(C)[C@@H]([C@H](C)O)CC[C@@]34O)C2)OC(C)C1OC1CC(OC)C(OC2CC(OC)C(OC3OC(C)C(OC4OC(CO)C(O)C(O)C4O)C(OC)C3O)C(C)O2)C(C)O1` (some centres undefined): the activity change, negative = cytotoxicity is -4.49% [at 11.6 µM].

Turning to `C=C1CCC2[C@](C)(CO)CCC[C@@]2(C)[C@@H]1CCC1=CCOC1=O` (some centres undefined), the “activity change, negative = cytotoxicity” value was -0.426% [at 38.5 µM].

Take `C=C1CCC[C@]2(C)CC[C@@](O)(C(=C)C(=O)O)C[C@@H]12`: the “activity change, negative = cytotoxicity” value was -0.312%. Then `CC1CC(=O)[C@]2(O)C(C(=O)OCCc3ccc(O)cc3)=CO[C@@H](O[C@@H]3O[C@H](CO)[C@@H](O)[C@H](O)[C@H]3O)[C@H]12` (some centres undefined), with -2.91% [at 25.3 µM]; and `COC(=O)C1=COC(O[C@@H]2O[C@H](CO)[C@@H](O)[C@H](O)[C@H]2O)[C@@H]2[C@@](C)(O)[C@@H](OC(=O)/C=C/c3ccccc3)C[C@]12O` (some centres undefined), with 18.8% [at 25.3 µM]; and `CCC[C@H](N[C@@H](C)C(=O)N1[C@H](C(=O)O)C[C@@H]2CCCC[C@@H]21)C(=O)O`, with 0.116%.

In the case of `CC1OC(OC2C(OC(=O)[C@]34CCC(C)(C)C[C@H]3C3=CCC5[C@@]6(C)CC[C@H](OC7OC(C(=O)O)C(O)C(O)C7O)C(C)(C)C6CC[C@@]5(C)[C@]3(C)CC4O)OC(CO)C2O)C(O)C(O)C1OC1OCC(O)C(O)C1O` (some centres undefined), the activity change, negative = cytotoxicity was 30.3% [at 11.6 µM]. Then `CCOC(=O)CNC(=O)[C@@H]1CCCN1C(=O)Cc1ccccc1` (PhAc-Pro-Gly-OEt), with -4.23%; and `C/C(=C\CC[C@H](CO)[C@@H]1CC[C@]2(C)C3=C(CC[C@@]12C)[C@@]1(C)CCC(=O)C(C)(C)C1CC3)C(=O)O` (some centres undefined), with 3.09% [at 25.3 µM].
